Screening results (PubChem)
G9a inh = qHTS Assay for Inhibitors of Histone Lysine Methyltransferase G9a. 350,000 compounds, 8.8% hits. Potency, µM (doses to about 102 µM), without a hit: at the top dose activity, negative = inhibition, usual class: inhibitors. G9a H3K9 monomethylation, AlphaScreen, 2 h; further: potency means the concentration at half of the fitted maximal effect; nearly all actives have a fitted effect of over 75% in size
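AlphaScreen detection with an anti-monomethyl H3K9 antibody quantified product after a 2 h room-temperature reaction containing 500 nM biotinylated H3K9 peptide, 20 µM SAM and 20 nM enzyme, which had been preincubated 15 min with compound.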
VDR inhibitor = Inhibitors of the vitamin D receptor (VDR): qHTS. Vitamin D3 receptor (Homo sapiens), P11473. VDR-SRC2-3 peptide fluorescence polarization, 2 h. Potency, µM, inactives show max response, negative = inhibition, hits mostly inhibitors. 400,000 compounds, 0.93% hits; further: potency means the concentration at half of the fitted maximal effect
Target sequence (P11473 whole entry, looked up): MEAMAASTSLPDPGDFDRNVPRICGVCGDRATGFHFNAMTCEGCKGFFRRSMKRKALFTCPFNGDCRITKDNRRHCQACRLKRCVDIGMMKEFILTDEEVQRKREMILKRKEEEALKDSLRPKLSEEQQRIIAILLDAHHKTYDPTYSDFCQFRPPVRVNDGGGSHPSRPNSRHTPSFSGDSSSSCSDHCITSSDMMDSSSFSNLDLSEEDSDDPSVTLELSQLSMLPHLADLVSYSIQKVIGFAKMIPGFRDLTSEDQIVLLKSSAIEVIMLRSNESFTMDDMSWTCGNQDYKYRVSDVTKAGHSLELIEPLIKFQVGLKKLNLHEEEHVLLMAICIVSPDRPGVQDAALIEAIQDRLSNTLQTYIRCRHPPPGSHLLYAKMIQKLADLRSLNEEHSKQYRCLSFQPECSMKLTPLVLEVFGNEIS
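After 23 nl compound addition and a short centrifugation, plates sat for 2 hours at ambient temperature; polarization of fluorescence then indicated loss of VDR binding to peptide SRC2-3.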
PLK1 PBD inh = qHTS for Inhibitors of PLK1-PDB (polo-like kinase 1 - polo-box domain): Primary Screen. Serine/threonine-protein kinase PLK1 (Homo sapiens), P53350. Plk1 PBD binding of FITC phosphopeptide, fluorescence polarization. Potency, µM, for the others: max response, negative = inhibition, most hits filed as inhibitors. 360,000 compounds, 2.8% hits. AID 720504, 2013; further: potency means the concentration at half of the fitted maximal effect; series mostly up to about 57 µM; nearly all actives have a fitted effect of over 65% in size
Sfp inh = qHTS Assay for Inhibitors of Bacillus subtilis Sfp phosphopantetheinyl transferase (PPTase). AID 1490, 2009. 4'-phosphopantetheinyl transferase ffp (Bacillus subtilis), Q9F4F7. 310,000 compounds, 3.5% hits. Potency, µM, for inactives: largest response in the series, negative = inhibition, usual class: inhibitors. Biochemical Sfp PPTase activity, qHTS;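 further: the enzyme is Sfp with the accession as filed and its product quenches rhodamine fluorescence; potency means the concentration at half of the fitted maximal effect; 0% = enzyme reaction without inhibitor and -100% = no enzyme wells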
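Buffer: 50 mM Hepes-Na pH 7.6, 10 mM MgCl2, 0.01% Nonidet P-40, 0.01% BSA. Enzyme 15 nM, pre-exposed to compound 15 min; substrates then added and fluorescence change tracked over 30 min.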
CCT modulator = High-Throughput Screening for Modulators of Cytosolic Chaperonin Activity; purified chaperonin ATPase assay, HTRF ADP detection, 30 min; activity change, % (no concentration beside the values), hits read low; 360,000 compounds, 0.3% hits; AID 651819, 2012; in the data active means activity change below about -30%
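Nucleotide hydrolysis assay: TRiC at 20–40 nM final (set by batch activity) with 10 uM ATP, 30 min at 37 °C, in presence of 76 uM compound. Detection by competitive ADP HTRF, 30 min ambient.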
Mm-Cpn inhibitor = Inhibitors of TCP-1 ring complex (TRiC) of Methanococcus maripaludis (MmCpn): qHTS. Chaperonin Mm-Cpn (Methanococcus maripaludis). purified Mm-Cpn ATPase, ADP Transcreener TR-FRET. Potency, µM (highest dose often 76.9 µM), inactives show at the highest dose activity, negative = inhibition, most hits filed as inhibitors. 330,000 compounds, 0.031% hits; further: potency means the concentration at half of the fitted maximal effect; nearly all actives have a fitted effect of over 80% in size
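ATPase read-out: TR-FRET ADP immunoassay (anti-ADP Eu cryptate vs ADP-d2), ex 320 nm, em 590/665 nm; signal drops as ADP forms. Enzyme 25 nM, ATP 10 uM, 30 min at 37°C after 10 min compound preincubation.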
Starred values were filed as active, the others as inactive; ? = inconclusive; nt = no result given; ! = not active in a repeat; [ ] = dose if it differs, or a comment. Hits are enriched below; roughly 10% of the tested compounds scored in any of these assays. Unless noted, the call rests on the fitted dose curve; in most records, active means well fitted curve in the direction sought with a large enough effect; inconclusive means small, poorly fitted or top-dose-only effect, or another doubt; inactive means no such curve, though single readings can be large; an effect the other way counts as inactive or inconclusive. Unless noted, on the % scale 0 is the no-effect control and ±100 the full control effect.

SMILES	G9a inh	VDR inhibitor	PLK1 PBD inh	Sfp inh	CCT modulator	Mm-Cpn inhibitor
COc1ccccc1CNC(=O)c1cc(Sc2cccc(Cl)c2)nc2ccccc12	-1.6%[59 µM]	-0.3%	nt	nt	nt	nt
COc1cc(C(c2c(C)[nH][nH]c2=O)c2c(C)[nH][nH]c2=O)cc(Br)c1OC	nt	?	26.7µM*	-23.8%	-0.3	0.9%
CC1CC=CC2C1C(=O)N(Cc1ccccc1)C2c1ccc2ccccc2c1C=Cc1ccccc1 (configuration not stated)	nt	-5.3%	nt	?	nt	nt
CC(/C=C1\SC(=S)N(NC(=O)c2ccccc2C)C1=O)=C\c1ccccc1	28.2µM*	-11.5%	-6.5%	2.9%	0.0	-7.4%
CCCCc1nnc(SCc2cc(=O)c3cc(F)ccc3[nH]2)n1C	8.3%[59 µM]	15.9%	nt	nt	nt	nt
CCN(CC(=O)Nc1cc(Cl)ccc1C)C(=O)CCS(=O)(=O)c1ccc(C)cc1	50.1µM*	-19.9%	-12.4%	nt	2.8	0.4%
Cc1[nH]c2ccccc2c1-c1csc(N)n1	79.4µM*	48.1%	?	-6.9%	2.2	1.1%
Cc1n[nH]c(=S)n1-c1cccc(Cl)c1	3.98µM*	-13.9%	-15.8%	?	-55.0*	1.1%
COc1ccc(CN2CCNC(=O)C2CC(=O)N(C)CCC2CCOCC2)cc1OC (configuration not stated)	70.8µM*	-4.3%	-27.5%	15.4%	-0.4	0.5%
O=C1c2ccccc2NC(c2ccc(O)c(O)c2)N1c1ccccc1Cl (configuration not stated)	44.7µM*	-3.7%	-7.3%	1.6%	1.7	-24.5%
C=CCOC(=O)/C=C/NC(=O)/C=C/C=C/CCCCCCCC(C)O (configuration not stated)	nt	nt	nt	-6.4%	nt	nt
COc1cccc(CSc2ccc(S(=O)(=O)N3CCOCC3)cc2C(=O)NCC2CCCO2)c1OC (configuration not stated)	39.8µM*	-5.3%	-11.2%	-26.3%	-0.6	2.6%
COC(=O)c1ccc(Cn2c(SCc3ccccc3)nc3ccncc32)cc1	4.4%[59 µM]	9.0%	nt	nt	nt	nt
CCc1ccc(CCC(=O)Nc2nc(CC(C)=O)ns2)o1	70.8µM*	-2.6%	-15.2%	?	-0.2	-0.9%
CCOc1ccc2c(c1)[nH]c(=S)n2C	7.94µM*	?	13.4µM*	17.8µM*	0.7	2.0%
CCC(C(=O)O)N1C(=O)/C(=C/c2cccn2C)SC1=S (configuration not stated)	?	1.5%	39.0%	19.1%	-1.2	-4.1%
COc1ccc(C(=O)NC(=S)Nc2ccc(N3CCCC3)cc2)cc1	?	-3.2%	-19.3%	8.5%	-0.3	0.2%
CCOC(=O)C1=C(C)NC2=C(C(=O)C(C(=O)OC)C(C)C2)C1c1ccc(OC)c(O)c1 (configuration not stated)	16.9%[0.0925 µM]	5.8%	1.3%	-2.5%	1.5	-0.7%
CCN1CCN(C(=O)c2ccc(S(=O)(=O)Nc3ccccc3)cc2)CC1	-9.5%[12.7 µM]	0.2%	-3.5%	nt	0.8	0.3%
COc1ccc(C)cc1NC(=O)Cc1c(C(=O)O)c(C)cn1C	-2.2%[59 µM]	4.1%	nt	nt	nt	nt
O=C1NC2c3c(Cl)sc(Cl)c3C(=O)C2O1 (configuration not stated)	nt	?	15µM*	nt	2.3	nt
O=C(Nc1cccc(S(=O)(=O)NC2=NCCC2)c1)c1cc(-c2ccco2)nc2ccccc12	39.8µM*	-19.7%	?	-27.0%	-1.4	-2.5%
COc1ccc(Cl)cc1NC(=O)CSc1nnc(Cc2cccn2C)n1-c1ccc(F)cc1	44.7µM*	?	2.4%	6.1%	-0.8	-3.3%
Cc1ccc(NC(=O)CSc2ccc(C(N)=O)cc2[N+](=O)[O-])cc1C	-28.3%	22.4µM*	2.99µM*	12.4%	-1.9	-3.8%
O=C(NC1CCCCC1)c1ccc2c(c1)N(Cc1cccc(Cl)c1)C(=O)c1ccccc1S2(=O)=O	-14.8%[59 µM]	11.3%	nt	nt	nt	nt
